The list is not random: actives were taken first. Their share in the collection is about 4%.
KKLEB cytotox: reduces viability of KKLEB cystic fibrosis airway cells. KKLEB CF airway cells viability, ATPlite luminescence, overnight; stronger effect = lower value; cells stimulated with P. aeruginosa culture filtrate. activity change (cytotoxicity), % at 5 µM. hit rate 0.36% among 360,000. AID 602141;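 active = corrected activity change at or below -50% at 5 µM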
CF NFkB inh: blocks PAF-induced NF-kB reporter in cystic fibrosis cells. hit rate 0.86% among 360,000. AID 588850. inhibition, % at 5 µM. KKLEB NF-kB-GFP reporter, GFP fluorescence overnight;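 active = at least 50% inhibition at 5 µM, scaled per plate between neutral and stimulator controls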;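 also: PAF is a Pseudomonas aeruginosa culture filtrate used as stimulus; plate controls were PAF-stimulated DMSO wells for no effect and unstimulated DMSO wells for full effect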
Peg3 prom inh: reduces Peg3 promoter-driven luciferase expression in HeLa; inhibition, % at 20 µM; HeLa PEG-Prom luciferase reporter, luminescence, overnight; hit rate 1.7% among 360,000; AID 588405;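 active = inhibition of at least 50% at 20 µM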
TROY NFkB inh: inhibitors of TROY-dependent NF-kB signaling. Q293 LMP1-TROYcd NF-kB luciferase reporter, 4 h. inhibition, % at 10 µM. hit rate 0.98% among 360,000. AID 1347056;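 active = compounds whose plate-normalised and pattern-corrected inhibition of the luciferase reporter signal at the single screening dose is 50% or more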
HIF-2a inh: inhibitors of HIF-2a; 786-0 RCC cells HIF-2a reporter, luciferase luminescence, overnight; inhibition, % at 18.8 µM; hit rate 0.72% among 360,000; AID 624352;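 active = inhibition of the luminescence signal of 40% or more relative to plate controls, in a single-dose primary screen at 18.75 µM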
TWEAK-Fn14 inh: blocks TWEAK-Fn14 interaction in a reporter cell assay; hit rate 2% among 360,000; TWEAK-stimulated Fn14 reporter cells, luciferase luminescence, 8 h; inhibition, % at 10 µM; in the data active = inhibition above about 50%
Numbers without * were called inactive; . = no result shown.

SMILES | KKLEB cytotox | CF NFkB inh | Peg3 prom inh | TROY NFkB inh | HIF-2a inh | TWEAK-Fn14 inh
Cc1ncc(CO)c2c1Oc1nc(-c3ccccc3)nc(SCC(=O)Nc3cccc(O)c3)c1C2 | -15 | -39 | 64* | 0 | -13 | 1
O=C(NC(c1ccccc1)c1ccsc1)C1CCN(CCOc2ccc(Cl)cc2Cl)CC1 (configuration not stated) | -31 | 8 | 54* | 32 | -13 | -2
O=C(Oc1ccc2ccccc2c1)c1ccco1 | -3 | 18 | -11 | -4 | 12 | -8
O=C(NCC[C@@H]1CC[C@@H](NS(=O)(=O)Cc2ccccc2)[C@@H](CO)O1)C1CC1 | . | . | . | . | 2 | .
CCN(C(C)=O)c1cnc(C=NNC(N)=S)c2ccccc12 | 0 | -27 | 54* | -6 | 20 | -15
CCCOc1ccc(C(=O)C(c2ccccc2)N2CCOCC2)cc1 (configuration not stated) | -14 | 19 | 8 | -7 | 2 | -11
Cc1cc(C=O)c(O)cc1O | 0 | 12 | -5 | 9 | 8 | -7
C[C@@H](CO)NC(=O)c1ccc2c3n(nc2c1)-c1ccccc1CO3 | -15 | -39 | -65 | 28 | -42 | 53*
COc1ccccc1Cc1c(-c2ccc(C#N)cc2)nc2ccc(C)cn12 | . | . | . | -71 | -106 | -34
COC(=O)c1ccc(-c2nc3cc(Cl)c(N)cc3s2)cc1 | -53* | -20 | 43 | 71* | -92 | 87*
C=CCn1c(-c2ccc(OC)cc2)nc2ccccc21 | 4 | 15 | -141 | . | -156 | 57*
Cc1noc(C)c1C(=O)N1CCCC(C(=O)c2ccc(Cl)cc2)C1 (configuration not stated) | -13 | 18 | 16 | -14 | 24 | 6
O=C(CCn1cnc(-c2ccccc2)c1-c1ccccc1)N/N=C/c1ccc(O)cc1 | -2 | 6 | 24 | 13 | 3 | 17
Cc1ccc(-c2ccc(=O)n(Cc3cc(C)ccc3C)n2)cc1 | -6 | 23 | 36 | 7 | 24 | 8
O=C(CCNC(=O)c1ccccc1)NCCc1ccc(Cl)cc1 | -2 | -4 | -9 | 22 | 12 | 1
COc1ccc(CC(=O)N2CCOCC2)cc1OC | -12 | 6 | 11 | 0 | 6 | 12
Fc1ccccc1Cn1nnc(-c2ccc3c(c2)OCO3)n1 | -14 | -3 | -313 | 53* | -160 | 16
COc1ccc(C(=O)CN2C(=O)c3ccccc3S2(=O)=O)cc1Br | -3 | -20 | 5 | 35 | 3 | 62*
Cc1nc2cc(NC(=O)c3ccc(S(=O)(=O)N(C)c4ccccc4)cc3)ccc2o1 | 6 | 2 | -188 | 14 | -227 | 74*
COc1ccc(OC)c(/C=C/C(=O)OCC(=O)NCc2cccs2)c1 | 3 | -7 | 4 | -1 | 16 | -7
CCN(CC)CC(C)CNC(=O)CC(C(=O)N1CCc2ccccc21)n1ccnc1 (configuration not stated) | 14 | -8 | 17 | 12 | -14 | 56*
O=C1C=CC(=O)c2c(O)c(N3CCN(CCO)CC3)c(Cl)c(O)c21 | 15 | -23 | 102* | 1 | 90* | 24
CCCSc1ncc(Cl)c(C(=O)Nc2ccc(S(=O)(=O)Nc3ncccn3)cc2)n1 | -12 | -47 | 13 | -14 | 12 | 58*
COc1ccc(C(O)C(CN2CCOCC2)c2ccccc2)cc1F (configuration not stated) | 9 | 0 | 12 | 55* | 5 | 74*
CCn1cc([N+](=O)[O-])c(C(=O)N2CCCCCC2)n1 | 14 | -12 | 14 | -8 | 5 | -13
SMILES | KKLEB cytotox | CF NFkB inh | Peg3 prom inh | TROY NFkB inh | HIF-2a inh | TWEAK-Fn14 inh
O=C(NC(=S)Nc1nc2ccccc2s1)c1cccs1 | -56* | -12 | -225 | 0 | -232 | 29
CCOC(=O)CNC(=O)CSc1ncnc2c1cnn2-c1ccc(C)cc1 | 0 | -1 | 29 | -23 | 22 | 14
Cc1cccc(NC(=O)COc2cccc3c2CCN(C)C3=O)c1C | -6 | -14 | 12 | 0 | 10 | 8
COc1ccc(C(=O)NCCNc2nc3ccc(C)cc3cc2C#N)cc1OC | 7 | -4 | 15 | 12 | 8 | 12
O=c1c2ccccc2ncn1-c1ccc([N+](=O)[O-])cc1Cl | 4 | -11 | 1 | -9 | -6 | 10
CCOC(=O)C1CCN(C(=O)c2cc(COc3ccc(OC)c4ccccc34)on2)CC1 | 1 | -6 | -233 | -33 | -226 | -36
Cc1ccc(C(=O)CSc2nc3cccnc3n2C)cc1 | 5 | -14 | -28 | 6 | -43 | 9
COc1ccc(NS(=O)(=O)c2ccc(NC(=O)Cc3cccs3)cc2)cc1 | -1 | 1 | -24 | 65* | 19 | 38
CC(=O)Oc1ccc(/C=C2/CCc3ccccc3C2=O)cc1 | -11 | 5 | -171 | 61* | -281 | 88*
COc1cc(Cl)ccc1OCc1cc(C(=O)NC2CCc3ccccc32)no1 (configuration not stated) | 0 | 0 | 11 | 15 | 15 | -24
Cc1cccc2sc(N(CCCN(C)C)C(=O)CN3C(=O)c4ccccc4C3=O)nc12 | 4 | -3 | -38 | -25 | 4 | 1
COc1ccc([N+](=O)[O-])cc1/C=N/NC(=O)Cc1ccccc1 | -9 | 6 | 6 | 8 | 17 | -3
CCc1ccc(-c2nc(CSCC(=O)N3CCN(c4ncccn4)CC3)c(C)o2)cc1 | -8 | -32 | 18 | 79* | 39 | 51*
CCN1/C(=C/C=C/c2sc3ccccc3[n+]2CC)Sc2ccccc21 | -17 | 32 | 78* | 53* | -33 | 96*
COc1cccc(-c2sc3ccc(OC)cc3c2-c2ccc(O)cc2)c1 | 1 | -12 | 17 | -4 | 22 | 16
COC(=O)/C=C/S(=O)(=O)c1ccc(NC(C)=O)cc1 | -22 | 91* | 105* | 28 | 13 | -9
CCOc1ccc(C(=O)c2cc([N+](=O)[O-])ccc2N2CCOCC2)cc1 | -43 | 55* | -14 | 33 | 28 | 1
COc1ccc(S(=O)(=O)N(CCCN2CCCC2=O)Cc2cc3cc(C)c(C)cc3[nH]c2=O)cc1 | 12 | 3 | 24 | 14 | 11 | 94*
Cc1cccc(C(=O)Nc2cc(S(=O)(=O)N3CCOCC3)ccc2N2CCCC2)c1 | -9 | 7 | 8 | 2 | 11 | 14
O=C(Nc1ccc2[nH]c(=O)[nH]c2c1)c1ccc([N+](=O)[O-])o1 | 8 | -2 | 9 | -9 | 16 | 11
C/C(=C\c1ccccc1F)C(=O)c1c(C)cc(C)[nH]c1=O | 9 | -7 | 3 | -3 | 16 | 31
O=C(COC(=O)c1nc(Cl)ccc1Cl)NNC(=O)c1cccs1 | -2 | -3 | -3 | -11 | 4 | 0
COc1cc(C(=O)N2CCN(c3ccc([N+](=O)[O-])cc3)CC2)ccc1OCc1c(C)noc1C | -5 | -6 | 16 | . | 10 | 73*
O=C(CSc1nnc(-c2ccncc2)n1Cc1ccco1)Nc1nc(-c2ccccc2)cs1 | -55* | 43 | 22 | 9 | 2 | 28

Compound activity as filed in PubChem BioAssay.
